According to PubChem BioAssay (NCI):
About 83,000 compounds went through this panel and 20% of them were active in at least one assay; those are over-represented in the sample as a whole.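 Single-dose data. Exposure time 48 hours. Values below 10 considered active.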 Active and inactive are the calls of the source.

Each compound was assayed on BT-549 breast (assay: NCI-60 one-dose screen, 48 h (100 = growth as untreated, 0 = no growth, -100 = all killed)). Conditions: 10 µM unless noted.

Compound	growth
Cc1ccccc1Nc1cc(O)c2c(=O)cc(-c3ccccc3)oc2c1	47.1% (inactive)
CN(C)c1ccc(/C=C(\C#N)c2cc3ccccc3[nH]2)cc1	42.4% (inactive)
CNC1=CC(=O)c2c(C(=O)OC)c(C)[n+]([O-])c(C)c2C1=O	88.3% (inactive)
Cc1ccc(-c2nc(/C=C3/C(=O)Nc4ccc(F)cc43)c3ccccn23)cc1	111% (inactive)
O=S(=O)(Oc1ccc(Br)cc1)c1ccc(Cl)cc1	99.8% (inactive)
Cc1ccc(S(=O)(=O)Oc2ccc3sc4cccc(NCCN(C)C)c4c(=O)c3c2)cc1	-88.6% (active)
CCCCNc1nnc2n(Cc3ccccc3)c(=O)c3c4c(sc3n12)CCCC4	56.3% (inactive)
N=C(N)c1ccc(-c2ccc(-c3ccccc3)s2)cc1	90.6% (inactive)
CC/C(Cc1ccccc1)=C(\c1ccc(OCCCN(C)C)cc1)c1ccc(OC(=O)NCc2ccccc2)cc1	95% (inactive)
CNC(=O)c1cc(Oc2ccc3c(c2)sc2nc(-c4ccc(OC)cc4)cn23)ccn1	52.4% (inactive)
O=C(Nc1ncc(Cc2ccccc2)s1)c1ccc2c(c1)OCCCO2	48.8% (inactive)
Cc1[nH]c(C2CC(c3ccc(C(F)(F)F)c(F)c3)=NN2c2ccccc2)c(C)c1C(=O)NCC(F)(F)F (stereo not given)	103% (inactive)
COc1cc2c(cc1OCCCCN1CCN(C(=S)SCCC(C#N)(c3ccccc3)c3ccccc3)CC1)N=C[C@@H]1CCCN1C2=O	-91.8% (active)
COc1ccc(-c2nc(-c3cn(C)c4ncccc34)cs2)cc1	-30.1% [100 µM] (active)
COc1ccc(C(=O)Cn2c(C(=O)c3ccc(Cl)cc3)nc3ccccc32)cc1	88.8% (inactive)
Cc1ccc(Cl)cc1NC(=O)c1sc2nc3c(cc2c1N)C(=O)CCC3	93.5% (inactive)
Nn1c(=O)c(=O)[nH]c2c(cnn2-c2ccccc2)c1=O	114% (inactive)
Cc1ccc(CNc2c3ccccc3nc3ccccc23)cc1	71.3% (inactive)
COc1cc(Cl)c(C)cc1NC(=O)c1cc2ccccc2cc1O	22.9% (inactive)
Cc1nc2ccccc2c(/C=C/c2ccccc2)c1C(=O)/C=C/c1ccccc1	40.6% (inactive)

Compound	growth
Cc1ncc(C(=O)Nc2ccc(CN3CCN(C)CC3)c(C(F)(F)F)c2)cc1C#Cc1cnc(N)c2ncccc12	42.4% (inactive)
CN(CCCNC(=O)Cc1ccc2ccc3cccc4ccc1c2c34)CCCNc1cc(-c2ccc3ccccc3c2)nc2ccccc12	-4.41% (active)
O=[N+]([O-])c1cc(NS(=O)(=O)c2ccccc2)ccc1NS(=O)(=O)c1ccccc1	74.9% (inactive)
O=C1/C(=C\c2cccc3nccnc23)SC(=S)N1CCc1ccc(O)cc1	96% (inactive)
CC(=C(c1ccc(OCCN2CCCCC2)cc1)c1ccc(OCCN2CCCCC2)cc1)c1ccc(Cl)cc1	-87% (active)
CCN1CCN(CC(=O)Nc2nc3ccc(NCc4ccc(F)cc4)cc3s2)CC1	97.9% (inactive)
CCCCNc1cc(-c2cn[nH]c2-c2cc(C)cc(OC)c2)nc(-c2cccnc2)n1	85.3% (inactive)
C/C(=N\O)c1ccc(NC(=O)CSc2nnc(-c3cc(-c4ccc(S(N)(=O)=O)cc4)nc4ccccc34)n2-c2ccccc2)cc1	67.9% (inactive)
CCCn1cnc2c(c1=N)C(c1ccc(F)cc1)c1sc3c(F)cccc3c1O2 (stereo not given)	63.9% (inactive)
C=C1C(=O)O[C@H]2[C@H]1CC/C(COC(=O)/C=C\C(=O)NCc1ccc(Cn3c(=O)sn(CCCCC)c3=O)cc1)=C\CC[C@@]1(C)O[C@@H]21	85.8% (inactive)
Cc1c2cccnc2c(C)c2c1c1cc(CO)ccc1n2C	35% (inactive)
C=C1C(=O)O[C@H]2[C@H]1CC/C(COC(=O)c1ccc(C(=O)O)s1)=C\CC[C@@]1(C)O[C@@H]21	42.9% (inactive)
CCN1C(=O)N(CC)C2C1NN=c1s/c(=C\c3cnc(C)n3C)c(=O)n12 (stereo not given)	50.1% (inactive)
CC1=C(C(=O)Nc2ccccc2)C(c2ccc3c(c2)OCO3)NC(=S)N1 (stereo not given)	88.1% (inactive)
O=C(NC(Cc1nnc2n(Cc3ccccc3)c(=O)c3c4c(sc3n12)CCCC4)c1ccccc1)c1ccccc1 (stereo not given)	100% (inactive)
Cc1c2ccncc2c(C)c2c1c1cc(CO)ccc1n2C	10.7% (inactive)
COc1ccc(-c2nc3c(N)c(CO)cnc3s2)cc1	104% (inactive)
O=C(O)COc1ccc(Cl)c(Cl)c1	120% (inactive)
CCN(CC)c1ccc(/C=N/NC(=O)Cc2ccc(Nc3ccnc(C(F)(F)F)c3)cc2)c(O)c1	41.9% (inactive)
NC(=O)c1cnc(Nc2cccc(N)c2)nc1NCCCNC(=O)C1CCC1	26.7% (inactive)

These compounds were tested on MDA-MB-435 melanoma in the same assay as above. Conditions: 10 µM unless noted.

Compound	growth
Cc1ccccc1Nc1cc(O)c2c(=O)cc(-c3ccccc3)oc2c1	1.9% (active)
CN(C)c1ccc(/C=C(\C#N)c2cc3ccccc3[nH]2)cc1	-25.4% (active)
CNC1=CC(=O)c2c(C(=O)OC)c(C)[n+]([O-])c(C)c2C1=O	-17.3% (active)
Cc1ccc(-c2nc(/C=C3/C(=O)Nc4ccc(F)cc43)c3ccccn23)cc1	86.7% (inactive)
O=S(=O)(Oc1ccc(Br)cc1)c1ccc(Cl)cc1	104% (inactive)
Cc1ccc(S(=O)(=O)Oc2ccc3sc4cccc(NCCN(C)C)c4c(=O)c3c2)cc1	-96.3% (active)
CCCCNc1nnc2n(Cc3ccccc3)c(=O)c3c4c(sc3n12)CCCC4	51.8% (inactive)
N=C(N)c1ccc(-c2ccc(-c3ccccc3)s2)cc1	12% (inactive)
CC/C(Cc1ccccc1)=C(\c1ccc(OCCCN(C)C)cc1)c1ccc(OC(=O)NCc2ccccc2)cc1	77.6% (inactive)
CNC(=O)c1cc(Oc2ccc3c(c2)sc2nc(-c4ccc(OC)cc4)cn23)ccn1	5.17% (active)
O=C(Nc1ncc(Cc2ccccc2)s1)c1ccc2c(c1)OCCCO2	-34.2% (active)
Cc1[nH]c(C2CC(c3ccc(C(F)(F)F)c(F)c3)=NN2c2ccccc2)c(C)c1C(=O)NCC(F)(F)F (stereo not given)	98.1% (inactive)
COc1cc2c(cc1OCCCCN1CCN(C(=S)SCCC(C#N)(c3ccccc3)c3ccccc3)CC1)N=C[C@@H]1CCCN1C2=O	-17% (active)
COc1ccc(-c2nc(-c3cn(C)c4ncccc34)cs2)cc1	-43.6% [100 µM] (active)
COc1ccc(C(=O)Cn2c(C(=O)c3ccc(Cl)cc3)nc3ccccc32)cc1	-8.55% (active)
Cc1ccc(Cl)cc1NC(=O)c1sc2nc3c(cc2c1N)C(=O)CCC3	-3.04% (active)
Nn1c(=O)c(=O)[nH]c2c(cnn2-c2ccccc2)c1=O	107% (inactive)
Cc1ccc(CNc2c3ccccc3nc3ccccc23)cc1	31.2% (inactive)
COc1cc(Cl)c(C)cc1NC(=O)c1cc2ccccc2cc1O	3.68% (active)
Cc1nc2ccccc2c(/C=C/c2ccccc2)c1C(=O)/C=C/c1ccccc1	-17.2% (active)

Compound	growth
Cc1ncc(C(=O)Nc2ccc(CN3CCN(C)CC3)c(C(F)(F)F)c2)cc1C#Cc1cnc(N)c2ncccc12	-66.5% (active)
CN(CCCNC(=O)Cc1ccc2ccc3cccc4ccc1c2c34)CCCNc1cc(-c2ccc3ccccc3c2)nc2ccccc12	-63.4% (active)
O=[N+]([O-])c1cc(NS(=O)(=O)c2ccccc2)ccc1NS(=O)(=O)c1ccccc1	123% (inactive)
O=C1/C(=C\c2cccc3nccnc23)SC(=S)N1CCc1ccc(O)cc1	97.4% (inactive)
CC(=C(c1ccc(OCCN2CCCCC2)cc1)c1ccc(OCCN2CCCCC2)cc1)c1ccc(Cl)cc1	-96.6% (active)
CCN1CCN(CC(=O)Nc2nc3ccc(NCc4ccc(F)cc4)cc3s2)CC1	93.4% (inactive)
CCCCNc1cc(-c2cn[nH]c2-c2cc(C)cc(OC)c2)nc(-c2cccnc2)n1	92.1% (inactive)
C/C(=N\O)c1ccc(NC(=O)CSc2nnc(-c3cc(-c4ccc(S(N)(=O)=O)cc4)nc4ccccc34)n2-c2ccccc2)cc1	69.5% (inactive)
CCCn1cnc2c(c1=N)C(c1ccc(F)cc1)c1sc3c(F)cccc3c1O2 (stereo not given)	-35.6% (active)
C=C1C(=O)O[C@H]2[C@H]1CC/C(COC(=O)/C=C\C(=O)NCc1ccc(Cn3c(=O)sn(CCCCC)c3=O)cc1)=C\CC[C@@]1(C)O[C@@H]21	60.6% (inactive)
Cc1c2cccnc2c(C)c2c1c1cc(CO)ccc1n2C	22.6% (inactive)
C=C1C(=O)O[C@H]2[C@H]1CC/C(COC(=O)c1ccc(C(=O)O)s1)=C\CC[C@@]1(C)O[C@@H]21	11.7% (inactive)
CCN1C(=O)N(CC)C2C1NN=c1s/c(=C\c3cnc(C)n3C)c(=O)n12 (stereo not given)	-69.1% (active)
CC1=C(C(=O)Nc2ccccc2)C(c2ccc3c(c2)OCO3)NC(=S)N1 (stereo not given)	103% (inactive)
O=C(NC(Cc1nnc2n(Cc3ccccc3)c(=O)c3c4c(sc3n12)CCCC4)c1ccccc1)c1ccccc1 (stereo not given)	105% (inactive)
Cc1c2ccncc2c(C)c2c1c1cc(CO)ccc1n2C	6.7% (active)
COc1ccc(-c2nc3c(N)c(CO)cnc3s2)cc1	92.9% (inactive)
O=C(O)COc1ccc(Cl)c(Cl)c1	104% (inactive)
CCN(CC)c1ccc(/C=N/NC(=O)Cc2ccc(Nc3ccnc(C(F)(F)F)c3)cc2)c(O)c1	23.9% (inactive)
NC(=O)c1cnc(Nc2cccc(N)c2)nc1NCCCNC(=O)C1CCC1	82.6% (inactive)
